Measurements: the supplement of paper PMC9262897, “Low-cost anti-mycobacterial drug discovery using engineered E. coli” (Nature Communications, 2022)
Counter-ions that a name gives are not always drawn. ± gives the standard deviation of the averaged measurements.

Tests used:
Assay in all cases: growth (OD600 after 10 h); higher = more growth (less inhibition)
[1] = tested on: E. coli TESEC Alr+ wild-type control; conditions: compound 0.1 mM; raw OD600 reference: median of DMSO wells 0.241, cell-free background 0.041
Method: (§1)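 TESEC Mtb Alr E. coli, or the Alr+ wild-type control, in 384-well plates with Prestwick library compounds at 0.1 mM and 1% DMSO, across arabinose induction levels of 1E3 to 1E7 nM. Growth is read as OD600 after 10 h at 37 °C in triplicate biological replicates.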

E. coli TESEC Mtb Alr [2] = conditions: compound 0.1 mM
Method: as §1

E. coli TESEC Mtb Asd = conditions: compound 0.1 mM
Method: (§2)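 TESEC E. coli strains in which the native enzyme is deleted and replaced by arabinose-inducible Mtb Asd, DapB, CysH or TrpD, each grown in its selective medium. Strains were screened against the Prestwick library at 0.1 mM and 1% DMSO in 384-well format at low and high arabinose induction. Growth is read as OD600 after 10 h in triplicate.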

E. coli TESEC Mtb DapB = conditions: compound 0.1 mM
Method: as §2

E. coli TESEC Mtb Alr [3] = conditions: compound 0.1 mM; remark: listed apart in the source
Method: (§3)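 TESEC Mtb Alr E. coli (ΔaraC ΔtolC ΔentC Δalr ΔdadX, arabinose-inducible Mtb Alr) or the Alr+ wild-type control strain, grown in defined M9-fructose medium without D-alanine in 96-well plates with Prestwick library compounds at 0.1 mM and 1% DMSO. Low Alr induction is 0.1 µM arabinose and high induction is 10 mM arabinose.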

[4] = tested on: E. coli TESEC Alr+ wild-type control; conditions: compound 0.1 mM; raw OD600 reference: median of DMSO wells 0.49, cell-free background 0.052
Method: as §3

[5] = arabinose 1000 nM, raw OD600 reference: median of DMSO wells 0.294, cell-free background 0.041
[6] = arabinose 10000 nM, raw OD600 reference: median of DMSO wells 0.264, cell-free background 0.041
[7] = arabinose 100000 nM, raw OD600 reference: median of DMSO wells 0.201, cell-free background 0.041
[8] = arabinose 1000000 nM, raw OD600 reference: median of DMSO wells 0.193, cell-free background 0.041
[9] = arabinose 10000000 nM, raw OD600 reference: median of DMSO wells 0.146, cell-free background 0.041
[10] = arabinose induction (level): High, raw OD600 reference: median of DMSO wells 0.331, cell-free background 0.041
[11] = arabinose induction (level): Low, raw OD600 reference: median of DMSO wells 0.417, cell-free background 0.041
[12] = arabinose induction (level): High, raw OD600 reference: median of DMSO wells […], cell-free background 0.041
[13] = arabinose induction (level): Low, raw OD600 reference: median of DMSO wells 0.227, cell-free background 0.041
[14] = arabinose 100 nM, raw OD600 reference: median of DMSO wells 0.413, cell-free background 0.052
[15] = arabinose 10000000 nM, raw OD600 reference: median of DMSO wells […], cell-free background 0.052

SMILES | growth [1] | growth (E. coli TESEC Mtb Alr [2]; [5]) | growth (E. coli TESEC Mtb Alr [2]; [6]) | growth (E. coli TESEC Mtb Alr [2]; [7]) | growth (E. coli TESEC Mtb Alr [2]; [8]) | growth (E. coli TESEC Mtb Alr [2]; [9]) | growth (E. coli TESEC Mtb Asd; [10]) | growth (E. coli TESEC Mtb Asd; [11]) | growth (E. coli TESEC Mtb DapB; [12]) | growth (E. coli TESEC Mtb DapB; [13]) | growth (E. coli TESEC Mtb Alr [3]; [14]) | growth (E. coli TESEC Mtb Alr [3]; [15]) | growth [4]
N[C@@H]1C[C@H]1c1ccccc1 [Tranylcypromine hydrochloride] | 0.241 ± 0.013 | 0.285 ± 0.018 | 0.28 ± 0.0083 | 0.203 ± 0.02 | 0.19 ± 0.0048 | 0.141 ± 0.0022 | 0.354 ± 0.034 | 0.388 ± 0.012 | 0.183 ± 0.0098 | 0.23 ± 0.012 | 0.411 ± 0.011 | 0.371 ± 0.024 | 
CC(CCc1ccccc1)NC(C)C(O)c1ccc(O)cc1 (stereo not drawn) [Nylidrin] | 0.215 ± 0.0087 | 0.297 ± 0.018 | 0.285 ± 0.013 | 0.167 ± 0.0039 | 0.16 ± 0.0093 | 0.144 ± 0.002 | 0.351 ± 0.062 | 0.495 ± 0.048 | 0.222 ± 0.027 | 0.243 ± 0.0092 | 0.404 ± 0.014 | 0.316 ± 0.013 | 0.491 ± 0.052
NC(=O)OCCCc1ccccc1 [Phenprobamate] | 0.219 ± 0.0026 | 0.274 ± 0.0083 | 0.258 ± 0.011 | 0.183 ± 0.018 | 0.192 ± 0.012 | 0.138 ± 0.0065 | 0.31 ± 0.11 | 0.323 ± 0.063 | 0.197 ± 0.023 | 0.215 ± 0.024 | 0.421 ± 0.011 | 0.352 ± 0.02 | 
CCCC(C)C1(CC)C(=O)NC(=O)NC1=O (stereo not drawn) [Pentobarbital] | 0.233 ± 0.0093 | 0.279 ± 0.016 | 0.255 ± 0.013 | 0.233 ± 0.019 | 0.203 ± 0.011 | 0.143 ± 0.0092 | 0.451 ± 0.018 | 0.399 ± 0.087 | 0.2 ± 0.01 | 0.265 ± 0.014 | 0.4 ± 0.018 | 0.369 ± 0.0053 | 0.432 ± 0.011
S=C(NC1CCCCC1)N1CCC(c2cnc[nH]2)CC1 [Thioperamide maleate] | 0.218 ± 0.0074 | 0.286 ± 0.015 | 0.257 ± 0.013 | 0.17 ± 0.016 | 0.15 ± 0.0049 | 0.131 ± 0.0035 | 0.273 ± 0.013 | 0.495 ± 0.039 | 0.201 ± 0.015 | 0.21 ± 0.008 | 0.402 ± 0.016 | 0.299 ± 0.029 | 
CC(=O)O[C@H]1C[C@H](O[C@H]2[C@@H](O)C[C@H](O[C@H]3[C@@H](O)C[C@H](O[C@H]4CC[C@@]5(C)[C@H](CC[C@@H]6[C@@H]5C[C@@H](O)[C@]5(C)[C@@H](C7=CC(=O)OC7)CC[C@]65O)C4)O[C@@H]3C)O[C@@H]2C)O[C@H](C)[C@H]1O[C@@H]1O[C@H](CO)[C@@H](O)[C@H](O)[C@H]1O [Lanatoside C] | 0.198 ± 0.0032 | 0.261 ± 0.024 | 0.26 ± 0.0028 | 0.295 ± 0.031 | 0.19 ± 0.0089 | 0.243 ± 0.024 | 0.339 ± 0.04 | 0.417 ± 0.057 | 0.184 ± 0.021 | 0.233 ± 0.03 | 0.4014 ± 0.0037 | 0.354 ± 0.0094 | 
CN(C)[C@@H]1C(=O)C(C(N)=O)=C(O)[C@@]2(O)C(=O)C3=C(O)c4c(O)ccc(Cl)c4[C@@](C)(O)[C@H]3C[C@@H]12 [Chlortetracycline hydrochloride] | 0.03933 ± 0.00031 | 0.0417 ± 0.0029 | 0.04 ± 0.00072 | 0.0444 ± 0.0038 | 0.0402 ± 0.0018 | 0.0405 ± 0.0011 | 0.0499 ± 0.0023 | 0.0479 ± 0.00061 | 0.0465 ± 0.0014 | 0.0507 ± 0.0031 | 0.0524 ± 0.00066 | 0.0506 ± 0.00035 | 
C[N+]12CCC(CC1)C(OC(=O)C(O)(c1ccccc1)c1ccccc1)C2 (stereo not drawn) [Clidinium bromide] | 0.239 ± 0.0044 | 0.326 ± 0.011 | 0.273 ± 0.0033 | 0.175 ± 0.03 | 0.187 ± 0.01 | 0.132 ± 0.0086 | 0.288 ± 0.035 | 0.453 ± 0.034 | 0.169 ± 0.01 | 0.201 ± 0.0094 | 0.406 ± 0.015 | 0.353 ± 0.019 | 
